High-throughput results as filed in PubChem.
An excerpt weighted towards active compounds, which were near 4.1% of everything screened.
tim10-1 inh – growth inhibitors of tim10-1 mutant yeast, primary screen, luminescence, uHTS; S. cerevisiae tim10-1 ts strain growth, BacTiter-Glo, 24 h; AID 463190, 2010; inhibition, % at 20 µM; 330,000 tested, 2.2% active;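 active means inhibition of at least 40%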;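 further: mutant grown at 25 °C; 0% = DMSO wells with yeast and 100% = wells holding no yeast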
TIM10 inh – growth inhibitors of isogenic TIM10 control yeast, primary screen, counter-screen for tim10-1 yeast inhibitor project, luminescence, uHTS | inhibition, % at 10 µM | 330,000 tested, 1.4% active | S. cerevisiae TIM10 strain growth, BacTiter-Glo luminescence, 24 h | AID 463195, 2010;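 active means inhibition of 40% or more at the single tested concentration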;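 further: wild-type TIM10 isogenic control strain grown at permissive 25 °C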
NALP1 yeast inh – NALP1 inflammasome inhibitors in reconstituted yeast, colorimetric, S. cerevisiae, triplicate retest. S. cerevisiae NALP1/ASC/caspase-1 growth, X-gal OD620, 72 h. inhibition, % at 10 µM. 280,000 tested, 0.61% active. AID 2071, 2009; in the data active means inhibition mostly above about 24%, no sharp cut-off; inactive means mostly below about 32%
tim23-1 inh – growth inhibitors of tim23-1 mutant yeast, primary screen, luminescence, uHTS. 330,000 tested, 1.3% active. S. cerevisiae tim23-1 growth, BacTiter-Glo luminescence, 24 h. inhibition, % at 20 µM;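 active means growth inhibition of the mutant yeast at or above 50%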;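 further: temperature-sensitive mutant grown at 25 °C; plate controls were DMSO-treated mutant yeast for no effect and medium wells lacking yeast for full effect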
NALP3 yeast inh – NALP3 inflammasome inhibitors in reconstituted yeast, primary screen, luminescence, uHTS; Yeast reconstituted NLRP3/ASC/caspase-1, beta-gal luminescence, 24 h; inhibition, % at 10 µM; 330,000 tested, 0.39% active; AID 2825, 2010;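 active means inhibition of 50% or more; inactive means inhibition below 50%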;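 further: plate controls were induced DMSO wells for no effect and uninduced yeast grown without galactose for full effect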
NALP3 yeast conf – NALP3 inhibitors retested in yeast, confirmation, luminescence, single concentration | shares compounds with NALP3 yeast inh | yeast expressing human NALP3 | inhibition, % at 10 µM | 1,300 tested, 81% active; in the data active means inhibition above about 48%
Casp1-ASC yeast – CASP1-PYCARD signaling inhibition in yeast, confirmatory test, counterassay for NLRP3 inhibitor program, one-dose. 1,000 tested, 66% active. inhibition, % at 10 µM. shares compounds with NALP3 yeast inh. yeast expressing Caspase-1-ASC, luminescence counter screen
NALP3 retest – NALP3 inhibitors in yeast, repeat test, confirmation, luminescence, single concentration, retest; yeast expressing human NALP3, luminescence read-out; inhibition, % at 10 µM; AID 488794, 2010; shares compounds with NALP3 yeast inh; 1,000 tested, 53% active
The depositor's hits bear a star; . = not tested or not shown. Unless noted, no stated cut-off is given here; in the data, active means inhibition above about 50%; inactive means the rest.

SMILES	tim10-1 inh	TIM10 inh	NALP1 yeast inh	tim23-1 inh	NALP3 yeast inh	NALP3 yeast conf	Casp1-ASC yeast	NALP3 retest
Cc1ccnn1CCC(=O)N1CCCC(Nc2ccc(F)c(F)c2)C1 (stereo not given)	-5.6	-2.0	-3.5	0.7	10.3	.	.	.
CCC1Nc2ncnc(N3CCN(c4ccccn4)CC3)c2N(Cc2ccc(Cl)cc2)C1=O (stereo not given)	-7.0	7.1	.	20.5	50.5*	59.8*	37.8	51.6*
CCOc1ccc(CSCCNC(=S)Nc2ccc(OC)cc2)cc1	15.5	5.4	8.4	18.9	67.9*	64.5*	49.7	35.4
CCOc1cc(C(=O)OCC(=O)Nc2ccc(F)cc2Cl)ccc1OCC(=O)N1CCOCC1	12.5	-12.0	.	-1.5	18.1	.	.	.
CCCCCCN[C@H]1CCC2C3CC=C4C[C@@H](O)CC[C@]4(C)C3CC[C@@]21C (stereo not given in full)	19.0	-37.1	.	18.2	61.6*	65.5*	.	.
CCN(CC)S(=O)(=O)c1ccc(C(=O)Nc2cc(C)cc(C)c2)cc1	25.6	38.2	-6.1	22.6	50.6*	51.6*	32.4	42.2
O=C(Nc1ccccc1)C(=O)c1c[nH]c2ccccc12	-27.0	-21.1	-10.7	-4.1	57.6*	75.4*	42.2	49.7
Cc1ccccc1NC(=S)N(Cc1cccs1)C1CCCC1	34.7	14.9	5.1	34.8	-1.9	.	.	.
CCC1Nc2ncnc(N3CCN(c4ccccn4)CC3)c2N(Cc2ccc(Br)cc2)C1=O (stereo not given)	-7.5	8.3	.	31.5	55.7*	69.6*	48.4	65.7*
COc1ccc2[nH]c(=O)c(CN(C(C)=O)C3CCCCC3)cc2c1	6.0	-0.8	-9.6	0.3	6.7	.	.	.
O=C(NC1=NCCS1)c1ccccc1OCc1ccccc1Cl	9.2	25.1	19.9	44.6	95.8*	99.2*	97.8*	97.8*
O=C(N/N=C/c1ccccc1)NC1CCCCC1	18.7	7.2	15.8	23.9	13.2	.	.	.
COc1ccc(NC(=O)CSc2nncc3ccccc23)cc1	-20.0	11.1	6.5	2.3	30.3	.	.	.
O=C(CSc1nc(COc2ccccc2)nc2ccccc12)NC1CCCC1	11.9	-8.5	-3.4	17.1	70.6*	39.6	67.2*	55.7*
O=C(/C=C/c1ccccc1)c1c[nH]c2ccccc12	-59.7	-23.9	0.1	16.0	50.2*	62.6*	.	.
COc1cccc(NS(=O)(=O)c2ccc(Br)s2)c1	22.3	-13.4	9.3	9.2	52.9*	63.2*	47.1	30.3
Cc1cccc(NCc2cc(Cl)ccc2O)n1	0.9	-5.0	11.0	15.6	50.9*	45.5	46.8	41.8
Cc1ccc(NC(=O)CCn2cccc2)cc1C	-14.3	-7.6	23.6	12.5	58.7*	74.0*	43.0	39.4
CCc1ccc2nc(N(CCN(C)C)C(=O)/C=C/c3cccs3)sc2c1	17.2	22.1	26.7	17.6	24.6	.	.	.
CCOc1nc(S(=O)(=O)c2ccc(C)cc2)c(Cl)s1	18.8	19.7	-18.7	9.4	-106.5	-12.2	.	.
CC(=O)OCC(=O)C1CCC2C3CC=C4CC(O)CCC4(C)C3CCC12C (stereo not given)	20.8	23.0	.	30.3	74.1*	80.7*	77.3*	65.9*
Cc1cccc(C)c1N1CCN(c2nc(N(C)C)oc(=O)c2C#N)CC1	7.1	-10.8	0.6	-15.0	-8.1	.	.	.
CCN(c1ccc(NC(=O)c2cccc(S(=O)(=O)N3CCN(C)CC3)c2)cc1)C(C)C	8.7	-8.8	12.2	-6.2	6.6	.	.	.
O=C(CNC(=O)c1ccccc1Br)N/N=C\c1cc([N+](=O)[O-])cc(Br)c1O	14.6	2.1	-6.1	13.2	50.8*	36.9	22.6	35.5
CN1c2ccsc2/C(=N/NC(=O)c2c(F)cccc2F)CS1(=O)=O	15.0	2.2	15.9	21.5	17.2	.	.	.
SMILES	tim10-1 inh	TIM10 inh	NALP1 yeast inh	tim23-1 inh	NALP3 yeast inh	NALP3 yeast conf	Casp1-ASC yeast	NALP3 retest
COc1cccc(NC(=O)c2ccc(OC(F)(F)F)cc2)c1	3.6	15.5	.	14.9	50.2*	63.2*	40.7	19.2
Cn1nc(-c2ccccc2)c(C(=O)Nc2ccc(Cl)cc2)c1Cl	-11.6	-29.8	13.1	7.7	81.3*	86.2*	54.7*	30.8
COc1cccc(CNC(=O)c2ccc(CS(=O)c3ccccc3)o2)c1 (stereo not given)	-4.7	-1.4	13.7	3.0	-3.1	.	.	.
O=c1[nH]c(=S)[nH]c2sccc12	10.4	-9.8	-11.6	10.1	-3.2	.	.	.
COc1ccc(-n2c(SCCNCCO)nc3sc4c(c3c2=O)CCCC4)cc1	15.2	11.9	17.4	15.6	29.0	.	.	.
O=C1c2ccsc2SCCN1Cc1ccccc1Cl	3.3	-13.2	5.0	2.7	50.7*	56.5*	44.0	46.6
CS(=O)(=O)c1ccc(Cl)c(NC(=O)COc2ccc3c(c2)CCC3)c1	12.4	9.4	.	12.2	3.2	.	.	.
COc1ccc(COc2ccc(S(=O)(=O)N3CCCC3)cc2C(N)=O)cc1F	-9.3	-9.0	17.7	-3.9	4.8	.	.	.
O=C(Nc1cccc(Cl)c1)c1cc(-c2ccco2)on1	-83.9	8.6	18.7	19.0	59.1*	74.2*	62.6*	48.0
O=C(COc1ccc2c3c(c(=O)oc2c1)CCC3)N[C@@H](Cc1ccccc1)C(=O)O	-8.9	8.0	12.2	9.2	-7.1	.	.	.
Cc1cc(=O)oc2c(C)c3occc3cc12	9.2	-1.4	12.4	15.7	27.7	.	.	.
CC(C)c1ccccc1-n1c(-c2cccnc2)n[nH]c1=S	7.5	-9.1	-29.3	-5.5	12.2	.	.	.
CCC(C)c1ccccc1NC(=O)c1cc2cccc([N+](=O)[O-])c2[nH]1 (stereo not given)	-10.1	-109.1	.	20.5	51.7*	22.2	.	.
O=C(NCc1ccccc1)NC1(C(=O)N2CCN(c3ccccc3)CC2)CCCCC1	4.1	18.9	-5.7	0.7	8.9	.	.	.
Cc1[nH]nc(Nc2ccc(Br)cc2)c1[N+](=O)[O-]	-4.8	4.8	4.4	3.5	52.2*	46.1	.	.
O=C(NCCO)c1cc2c([nH]c3ccccc32)c(-c2ccc(F)cc2)n1	28.7	29.0	1.7	34.2	6.7	.	.	.
O=C1C=C(Nc2ccccc2)C(=O)c2ccccc21	19.0	14.3	0.8	12.8	38.5	.	.	.
